Chlamy TAG: inducers of TAG accumulation in Chlamydomonas, primary screen, qHTS, Chlamydomonas reinhardtii | Nile Red fluorescence, 72 h | calls only at 10 µM (by protocol) | 44,000 tested, 0.84% active; call rule not given here;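 note: hits raise Nile Red signal meaning more stored TAG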
Each line names hits and unclear results; the compound was inactive in the other large screens. Only a selection was taken, and hits are over-represented in it overall.

C=CCn1c(SCC(=O)O)nnc1-c1ccc(OC)cc1	none
Clc1ccccc1-c1nnc(-c2ccccc2)o1	Chlamy TAG active
COc1ccc(C2C(C(=O)c3ccco3)=C(O)C(=O)N2CCCN(C)C)c(OC)c1 (stereo not given)	none
CCC1CCCCN1C(=O)c1ccc(Cl)cc1[N+](=O)[O-] (stereo not given)	Chlamy TAG active
CCN(Cc1ccccc1)C(=O)C1CCN(CC2CC=CCC2)CC1 (stereo not given)	none
Cc1ccc(C)c(N2CCN(C3CCCCCC3)CC2)c1	Chlamy TAG active
COc1ccc(/C=C(\C#N)c2[nH]nc(N)c2C#N)cc1Br	none
COc1ccc(N2CCN(Cc3ccsc3)CC2)cc1	Chlamy TAG active
O=[N+]([O-])c1cccc(-c2nnc(-c3ccc(Cl)cc3)o2)c1	none
c1ccc(CN2CCC(N3CCN(C4CCCC4)CC3)CC2)cc1	none
COc1ccccc1N1CCN(C2CCN(Cc3c[nH]c4ccccc34)CC2)CC1	none
C(=C\c1ccccc1)/CN1CCN(C2CCN(CCc3ccccc3)CC2)CC1	none
OCCN1CCN(C2CCN(CC3CC4C=CC3C4)CC2)CC1 (stereo not given)	none
CCc1nc(C)cc([N+](=O)[O-])c1O	none
O=C(O)CCCN1C(=O)C(=O)C(=C(O)c2ccccc2)C1c1ccc([N+](=O)[O-])cc1 (stereo not given)	none
O=C(O)c1ccccc1S(=O)(=O)c1ccc([N+](=O)[O-])cc1	none
COc1ccc(OCCCN2CCCC(C)C2)cc1 (stereo not given)	Chlamy TAG active
CC1CCCN(CCCOc2ccc([N+](=O)[O-])cc2)C1 (stereo not given)	none
COc1ccccc1N1CCN(C2CCN(Cc3cccc(Cl)c3)CC2)CC1	Chlamy TAG active
CCOc1ccc(CN2CCN(c3ccc([N+](=O)[O-])cc3)CC2)cc1	Chlamy TAG active
CC1CCC(N2CCN(Cc3ccccc3)CC2)CC1 (stereo not given)	Chlamy TAG active
COc1ccc2c(c1)C(=O)C(C1(O)C(=O)N(C)c3ccccc31)CC2 (stereo not given)	none
O=C(Nc1nc(-c2ccccc2)cs1)c1ccccc1O	none
CCOc1ccc(S(=O)(=O)N(CC(=O)NCc2cccnc2)c2ccccc2)cc1	none
COc1ccc(N2CCN(C(=O)c3ccc(CN4CCc5ccccc5C4)cc3)CC2)cc1	none
Cc1cccc(-c2cc(NC(=O)c3ccccc3[N+](=O)[O-])n[nH]2)c1	none
O=S(=O)(c1ccc(F)cc1)c1ccc(F)cc1	none
Cc1nc2c(c3c1[nH]c1ccccc13)C(=O)CCC2	none
c1ccc(C2CCC(N3CCN(Cc4ccncc4)CC3)CC2)cc1 (stereo not given)	Chlamy TAG active
CCOc1ccc(NC(=O)C2CCN(C(=O)c3cccc(Cl)c3)CC2)cc1	none
c1ccc(N2CCN(c3ncnc4sc5c(c34)CCC5)CC2)cc1	none
Fc1ccccc1N1CCN(C2Cc3ccccc3C2)CC1	none
CCOc1ccccc1CN1CCC(C(=O)N2CCN(c3ccccc3F)CC2)CC1	none
COc1ccccc1N1CCN(C(=O)c2ccc(CN(c3ccccc3)S(C)(=O)=O)cc2)CC1	none
COc1ccc(C(=O)NCCN2CCOCC2)cc1[N+](=O)[O-]	Chlamy TAG active
c1ccc(CN2CCC(N3CCN(Cc4ccco4)CC3)CC2)cc1	none
CC1CN(c2ccc([N+](=O)[O-])cc2Cl)CCN1S(=O)(=O)Cc1ccccc1 (stereo not given)	none
CC(=O)Nc1cccc(NS(=O)(=O)c2ccc(F)cc2)c1	none
O=C1c2ccccc2C(=O)N1CN1CCN(Cc2ccc3c(c2)OCO3)CC1	none
COc1ccc(Br)cc1CNc1ccccc1SC	none
CC(C)(Oc1ccc(Cl)cc1)C(=O)Nc1ccc(C(N)=O)cc1	none
O=C(Nc1ccccc1)c1ccc(I)o1	none
Cc1ccc(-c2nc3ncccc3o2)cc1NC(=O)c1ccccc1I	none
COc1ccc(NC(=O)CCC2CCCCC2)c(OC)c1	none
Brc1ccc(CN2CCN(c3ccccn3)CC2)cc1	none
CC(C)(C)C(=O)NCCC12CC3CC(CC(C3)C1)C2	none
COc1ccc([N+](=O)[O-])cc1NC(=O)c1ccc(Cl)cc1Cl	none
NC(=O)C1CCN(C(=O)c2ccc(CN3CCc4ccccc4C3)cc2)CC1	none
O=C(NCc1cccnc1)C(=O)Nc1ccccn1	none
O=C(O)c1nsnc1-c1cc([N+](=O)[O-])ccc1O	none
O=C(c1ccccc1)N1CCN(Cc2ccncc2)CC1	none
COc1ccccc1N1CCN(C2CCN(CCCc3ccccc3)CC2)CC1	none
Clc1cccc(CN2CCC(N3CCCCCC3)CC2)c1	none
O=C(Nc1cccc(Cl)c1)c1ccc(N2CCOCC2)c([N+](=O)[O-])c1	none
CC(=O)N(C1=C(Nc2ccccc2)C(=O)c2ccccc2C1=O)c1ccccc1	Chlamy TAG active
CCN1CCN(C2CCC(C(C)(C)C)CC2)CC1 (stereo not given)	Chlamy TAG active
c1ccc(COc2ccc(OCCCCN3CCOCC3)cc2)cc1	none
Cc1cc(Oc2ccc([N+](=O)[O-])cc2)nc(NCc2ccccc2)n1	none
CCOCCSC1=C(C#N)C(c2ccc(Br)cc2)C(C(C)=O)=C(C)N1 (stereo not given)	none
O=[N+]([O-])c1ccc(OCCCCN2CCCCC2)cc1	none
CC(C)(C)C(=O)NCCNc1ccc([N+](=O)[O-])cc1Cl	none
O=[N+]([O-])c1ccc(N2CCN(Cc3ccncc3)CC2)cc1	none
COc1ccc(NC(=O)C(=O)O)c(OC)c1	none
O=C1C2C3CCC(C3)C2C(=O)N1c1nccs1 (stereo not given)	Chlamy TAG active
O=c1c(CN2CCN(Cc3ccc4c(c3)OCO4)CC2)coc2ccccc12	none
COc1cc(OC)c(CN2CCN(c3ccccc3F)CC2)cc1Br	none
COc1ccc(NC(=O)CCC2CCCCC2)c([N+](=O)[O-])c1	Chlamy TAG active
O=C(Nc1ccccc1F)c1c(F)c(F)c(F)c(F)c1F	none
CCN(CC)CC(=O)Nc1ccc(Br)cc1	Chlamy TAG active
C=CCn1c(SCC(=O)O)nnc1-c1ccc([N+](=O)[O-])cc1	Chlamy TAG active
COc1ccc(C(=O)c2ccc(N3CCOCC3)c([N+](=O)[O-])c2)cc1	none
CCN1CCC(N2CCN(C=O)CC2)CC1	none
C/C=C(\C)CN1CCN(c2cc(C)ccc2C)CC1	none
Cc1ccc(C)c(N2CCN(Cc3ccc(C)s3)CC2)c1	none
Cc1cccc(NC(=O)CSCc2ccc(Cl)cc2)c1C	none
O=[N+]([O-])c1ccc(CN2CCN(c3ncccn3)CC2)cc1	none
COc1ccccc1N1CCN(C2CCN(C3CCC(c4ccccc4)CC3)CC2)CC1 (stereo not given)	none
O=C1CC(c2ccccc2)CN1C(=O)c1cccc(Br)c1 (stereo not given)	none
CCCCN(C)C1CCN(Cc2ccccc2)CC1	none
CCOc1ccc(CC(=O)Nc2cccc(Cl)c2C)cc1OCC	none
COc1ccc(CNC2CCCC2)cc1C	none
COc1cc(CN2CCN(C/C=C/c3ccccc3)CC2)cc(OC)c1OC	none
COc1ccc(NC(=O)C2=C(C)NC(=O)NC2c2cccc([N+](=O)[O-])c2)cc1 (stereo not given)	none
CCOc1ccc(N(C(C)C(N)=O)S(C)(=O)=O)cc1 (stereo not given)	none
Cc1ccc(C(=O)Nc2ccccc2C(=O)NC(C)C)cc1[N+](=O)[O-]	Chlamy TAG active
CCn1c(=O)c([N+](=O)[O-])c(N2CCN(c3ccccn3)CC2)c2ccccc21	none

Compound activity: PubChem, DiRusso Lab, Biochemistry Department, University of Nebraska
